The entries come from a sample that favours hits as a whole.
ST2 inh: blocks human ST2 binding to IL-33; AlphaLISA ST2-Fc/biotin-IL-33 interaction, 1 h; inhibition, % for hits at 17 µM; actives 2.3% (n = 78,000); in the data active = inhibition above about 30%
Target sequence (Q01638 whole entry, looked up): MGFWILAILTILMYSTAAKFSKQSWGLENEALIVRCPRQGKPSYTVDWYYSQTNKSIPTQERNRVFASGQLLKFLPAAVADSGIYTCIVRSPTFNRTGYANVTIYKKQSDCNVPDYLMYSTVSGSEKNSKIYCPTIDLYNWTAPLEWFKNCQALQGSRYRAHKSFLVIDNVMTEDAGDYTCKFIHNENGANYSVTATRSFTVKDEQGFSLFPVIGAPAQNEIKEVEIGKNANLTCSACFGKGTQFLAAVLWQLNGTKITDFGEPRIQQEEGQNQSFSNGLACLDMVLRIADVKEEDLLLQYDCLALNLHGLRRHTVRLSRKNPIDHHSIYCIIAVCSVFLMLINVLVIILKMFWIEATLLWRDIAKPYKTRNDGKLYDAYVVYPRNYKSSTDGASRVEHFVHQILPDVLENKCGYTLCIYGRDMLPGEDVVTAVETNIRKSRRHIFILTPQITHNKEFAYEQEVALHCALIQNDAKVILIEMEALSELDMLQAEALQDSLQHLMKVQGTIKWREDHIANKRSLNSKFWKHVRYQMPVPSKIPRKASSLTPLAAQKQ
* = called active by the depositor; i = inactive; ! = repeats disagree.

SMILES | ST2 inh
CC1(C)CC(NC2CC(C)(C)NC(C)(C)C2)CC(C)(C)N1 | i
COc1ccccc1CNCc1ccc(C(F)(F)F)cc1 | i
Cc1ccc(S(=O)(=O)Cc2ccc(C(=O)NC(C)c3ccc4c(c3)OCCO4)o2)cc1 (stereo not drawn) | i
O=C(NCc1ccccn1)C1CC(=O)N(CCc2ccccc2)C1 (stereo not drawn) | i
COc1ccc(Nc2nnc(-c3ccc(C)c(S(=O)(=O)N(C)C)c3)c3ccccc23)cc1 | i
CCOc1ccc(N2C(=O)/C(=C\c3ccccc3OC)N=C2c2ccc(OC)c(OC)c2)cc1 | 39%*
Cc1ccc(NC(=O)c2sc3nc4c(cc3c2N)CCCC4)cc1 | i
C[C@H]1[C@@H]2[C@@H](O)C([C@H](C)C(=O)NCc3cc(F)cc(F)c3)CC[C@@]2(C)CC[C@@H]1NC(=O)Cc1ccccc1 (stereo partly drawn) | i
O=C(Nc1ccc(Oc2ccccc2)cc1)O[C@@H]1CO[C@H]2[C@@H]1OC[C@@H]2Nc1nccc(-c2cccs2)n1 | 34%*
CCOc1ccc(CNC(=O)C(C(C)C)N2CCN(C)C(=O)C2=O)cc1 (stereo not drawn) | i
CCN(c1ccccc1)S(=O)(=O)c1cc(Br)cc2c1N(C(C)=O)C(C)C2 (stereo not drawn) | i
COc1ccc(CNS(=O)(=O)c2ccc3c(c2)CCN3C(=O)C2CC2)cc1 | i
Cc1cccc(C(=O)N2C(C)CCCC2C)c1 (stereo not drawn) | i
Nc1nnc(C23CC4CC(CC(C4)C2)C3)s1 | i
O=C(C1CCCN1S(=O)(=O)c1cccc2nsnc12)N1CCCCC1 (stereo not drawn) | i
Cc1cccc(C)c1N(CC(=O)Nc1cccc(Cl)c1C)S(C)(=O)=O | i
O=C(Nc1ccccc1-c1ccc2ncccc2c1)C1CC1 | i
O=C1c2ccccc2C(=O)c2c1nc1n2CCOC1 | i
CCOc1ccc(S(=O)(=O)Nc2c(CC)cccc2CC)c2cccnc12 | i
COc1cccc(C2Nc3c(C(=O)O)cccc3C3C4CCC(C4)C23)c1OC (stereo not drawn) | i
CSCC[C@@H](C(=O)Nc1ccc(C(C)=O)cc1)N1Cc2ccccc2C1=O | i
CC(C)N=C(NS(=O)(=O)c1ccc(Cl)cc1)c1ccccc1 | i
Cn1c(=O)n(C)c2cc(CN3CC(C(=O)O)CC3=O)ccc21 (stereo not drawn) | i
Cc1nn(-c2ccccc2)c2sc(C(=O)NCCCO)cc12 | i
COc1ccccc1/C=c1\sc2nnc(-c3ccc(C)cc3)n2c1=O | i
SMILES | ST2 inh
COc1ccc(CNC(=O)CN2CCCN(Cc3ccc(C)cc3)S2(=O)=O)cc1 | i
CCCCN(CCCC)S(=O)(=O)c1cccc2nonc12 | 31%*
O=C(CCN1CCCC1)Nc1cccc(Cl)c1 | i
Nc1nc(=O)n2c(n1)sc1ccccc12 | i
CC1=C[C@@H](CNC(=O)c2ccccc2)[C@H](C(C)C)C[C@H]1CC(=O)O | i
COc1ccc(/C=C2\N=C(c3cccc(I)c3)OC2=O)cc1[N+](=O)[O-] | i
Cc1cccnc1CN1CCN(Cc2ccc3nonc3c2)CC1 | i
COc1ccc(C(=O)Nc2ccc(-c3nc4cc(C)ccc4o3)c(O)c2)cc1Cl | 30%*
C=CCSc1nnc2n(C)c(=O)c3c(n12)-c1ccccc1CC31CCCCC1 | 38%*
Cc1ccc(N2C(=O)Nc3ccc(Br)cc3C2(O)C(=O)NC2CCCCC2)cc1C (stereo not drawn) | i
COc1ccc(NC(=O)c2ccccc2Sc2ccc([N+](=O)[O-])cc2)cc1 | i
Cc1cc(C(=O)N2CCC3(CCCN(Cc4ccc(F)c(F)c4)C3)C2)no1 (stereo not drawn) | i
COc1ccc(C2=NN(S(=O)(=O)c3ccccc3)C(c3ccc(C)cc3)C2)cc1OC (stereo not drawn) | i
COc1ccc(Cl)cc1C(=O)Nc1ccc(C)c(-c2nc3ncccc3o2)c1 | 35%*
CC1CN(c2c3c(c(C#N)c4nc5ccccc5n24)CCC3)CC(C)O1 (stereo not drawn) | i
CCCOc1cc2oc(C)c(Oc3ccccc3)c(=O)c2cc1CC | i
CCOc1ccc(N=c2scc(-c3ccc(F)cc3)n2CCCO)cc1 | 40%*
CC(C)(C)c1ccc(S(=O)(=O)Nc2ccc3oc(=O)sc3c2)cc1 | i
O=C(CCC1CCN(C2CCc3ccccc3C2)CC1)Nc1ccccc1Cl (stereo not drawn) | i
C#CCN(CC=C)C(=O)C1CCC(=O)N(CC2CCCCC2)C1 (stereo not drawn) | i
O=C(Nc1ccc(Oc2ccc(Cl)cc2)cc1)c1cnc2n(c1=O)CCS2 | i
c1ccc(-c2nc(CN3CCc4[nH]cnc4C3c3ccccn3)cs2)cc1 (stereo not drawn) | i
CCOc1ccccc1Nc1c2c(nc3ccccc13)CCC2 | i
CC(=O)Nc1ccc(CN2CCN(c3ccc(Cl)cc3)CC2)cc1 | i
O=C1c2cccc([N+](=O)[O-])c2C(=O)N1C1C(=O)N(c2ccc(Cl)cc2)C1c1ccc(F)cc1 (stereo not drawn) | 41%*
SMILES | ST2 inh
CC(C)c1cc(CN2CCN(c3nc4ccccc4n3CCO)CC2)on1 | i
CC(=O)n1cc(C(C[N+](=O)[O-])SCc2ccccc2)c2ccccc21 (stereo not drawn) | 41%*
CN1CC2(CCCN(C(=O)c3ccn(C(C)(C)C)c3)C2)OC1=O (stereo not drawn) | i
COc1ccc(-c2csc(/C(C#N)=C\c3ccc(OC)o3)n2)cc1 | 49%*
Cc1ccc2[nH]c3c(c2c1)CN(C(=O)C1CCCN(CC(N)=O)C1)CC3 (stereo not drawn) | i
COc1cccc(CN2C(=O)CCC2(C)C(=O)NC2CCC(C)CC2)c1 (stereo not drawn) | i
CCCCOc1cccc(N=Cc2c(C)[nH]n(-c3ccccc3)c2=O)c1 | 36%*
CC(C)C[C@@H](N)C(=O)N(C)Cc1cnn(-c2ccc(F)cc2)c1 | i
COc1ccc(-c2cc(C(=O)Nc3cc(Br)ccc3O)no2)cc1 | 35%*
Cc1ccc(CNC(=O)c2cnc3n(c2=O)CCS3)cc1 | i
Cc1ccc(Nc2nc(-c3ccccc3)cs2)cc1 | i
Cc1sc2nc3c(C(=O)N4CCN(Cc5ccc6c(c5)OCO6)CC4)cccn3c(=O)c2c1C | i
COc1cc(C2Oc3nc(SC)nnc3-c3ccccc3N2C(C)=O)cc(OC)c1OC (stereo not drawn) | i
CCOc1ccc(-c2nc3cc(N=Cc4cc([N+](=O)[O-])ccc4O)ccc3o2)cc1 | i
O=C(Nc1ccccc1Br)c1sc2cccc(Cl)c2c1Cl | i
CCSc1nc(CC(=O)NCc2cc(CC)no2)cs1 | i
CN1CCN(Cc2noc(C3CCOC(C)(C)C3)n2)CC1 (stereo not drawn) | i
Cc1nn2c(=O)/c(=C/c3ccc(OCc4ccccc4)cc3)sc2nc1=O | i
CC(=O)c1cccc(CN2CCCC(CNC(=O)c3cccs3)C2)c1 (stereo not drawn) | i
COc1ccc(N(C(F)F)S(=O)(=O)c2ccc(C)cc2)cc1 | i
Cc1ccc(NC2=CC(=NS(=O)(=O)c3cccs3)c3ccccc3C2=O)c(C)c1 | 89%*
Cn1c(C(=O)N2CCCCC2)cc2c(=O)n3ccccc3nc21 | i
COc1ccc(NC(=O)Cc2ccc(Br)cc2)cc1 | i
O=C(Nc1ccccc1-c1ccccc1)c1ccccc1 | i
N#Cc1nc(COc2ccc(Br)cc2)oc1NCCN1CCOCC1 | i
COc1ccc(S(=O)(=O)Nc2ccccc2Br)cc1OC | i
Cc1ccc(N2NC(=O)/C(=C/c3ccc(Cl)cc3Cl)C2=O)cc1Cl | i
